Positions count from the first letter of the chain named.
Columns and labels:
Test in all cases: PBM; 200 nM protein, PBS
Details in all cases: dsDNA, one strand shown
HOXB4 [1] = target: HOXB4 (Homo sapiens, UniProt P17483 148-234)
VENTX [2] = target: T1, VENTX (Homo sapiens, UniProt O95231 78-163, R121Q)
T1 sequence: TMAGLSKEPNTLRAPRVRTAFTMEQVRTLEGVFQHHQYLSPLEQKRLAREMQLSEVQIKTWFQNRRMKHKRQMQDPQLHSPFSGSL

HOXB9 [3] = target: HOXB9 (Homo sapiens, UniProt P17482 171-250, T197M)
HOXA4 [4] = target: HOXA4 (Homo sapiens, UniProt Q00056 201-287, W262R)
Sequence of HOXA4 (Homo sapiens, UniProt Q00056 201-287, W262R) (Q00056 201-287 W262R): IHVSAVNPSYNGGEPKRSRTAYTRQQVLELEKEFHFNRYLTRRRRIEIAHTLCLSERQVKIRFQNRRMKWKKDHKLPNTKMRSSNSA

HOXC9 [5] = target: HOXC9 (Homo sapiens, UniProt P31274 178-260, K195R)
Sequence of HOXC9 (Homo sapiens, UniProt P31274 178-260, K195R) (P31274 178-260 K195R): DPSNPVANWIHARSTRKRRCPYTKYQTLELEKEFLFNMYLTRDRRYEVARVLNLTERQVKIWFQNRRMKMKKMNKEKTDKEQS

HOXA7 [6] = target: HOXA7 (Homo sapiens, UniProt P31268 116-202)
Sequence of HOXA7 (Homo sapiens, UniProt P31268 116-202) (P31268 116-202): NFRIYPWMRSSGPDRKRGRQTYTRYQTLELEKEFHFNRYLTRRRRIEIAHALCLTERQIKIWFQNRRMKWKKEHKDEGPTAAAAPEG

HOXC10 [7] = target: HOXC10 (Homo sapiens, UniProt Q9NYD6 254-340)
Sequence of HOXC10 (Homo sapiens, UniProt Q9NYD6 254-340) (Q9NYD6 254-340): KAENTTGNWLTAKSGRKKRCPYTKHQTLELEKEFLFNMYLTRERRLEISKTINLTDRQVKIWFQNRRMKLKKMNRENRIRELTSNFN

VENTX [8] = target: T2, VENTX (Homo sapiens, UniProt O95231 78-163, Y115F)
T2 sequence: T1 sequence with Y38F, Q44R

HOXB6 [9] = target: HOXB6 (Homo sapiens, UniProt P17509 132-218, K202E)
Sequence of HOXB6 (Homo sapiens, UniProt P17509 132-218, K202E) (P17509 132-218 K202E): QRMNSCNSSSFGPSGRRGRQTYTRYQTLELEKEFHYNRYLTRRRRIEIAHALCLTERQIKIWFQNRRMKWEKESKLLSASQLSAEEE

HOXA2 [10] = target: HOXA2 (Homo sapiens, UniProt O43364 129-215, R185T)
Sequence of HOXA2 (Homo sapiens, UniProt O43364 129-215, R185T) (O43364 129-215 R185T): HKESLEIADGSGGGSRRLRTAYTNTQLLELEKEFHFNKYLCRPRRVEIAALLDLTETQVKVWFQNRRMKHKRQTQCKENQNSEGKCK

HOXA4 [11] = target: HOXA4 (Homo sapiens, UniProt Q00056 201-287, R217L)
Sequence of HOXA4 (Homo sapiens, UniProt Q00056 201-287, R217L) (Q00056 201-287 R217L): as the sequence (Q00056 201-287 W262R) above, with R17L, R62W counted along it

HOXB9 [12] = target: HOXB9 (Homo sapiens, UniProt P17482 171-250)
Sequence of HOXB9 (Homo sapiens, UniProt P17482 171-250) (P17482 171-250): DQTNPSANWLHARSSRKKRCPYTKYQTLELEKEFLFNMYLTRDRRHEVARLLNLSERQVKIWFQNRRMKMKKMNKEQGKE

HOXB4 [13] = target: HOXB4 (Homo sapiens, UniProt P17483 148-234, V174I)
Sequence of HOXB4 (Homo sapiens, UniProt P17483 148-234, V174I) (P17483 148-234 V174I): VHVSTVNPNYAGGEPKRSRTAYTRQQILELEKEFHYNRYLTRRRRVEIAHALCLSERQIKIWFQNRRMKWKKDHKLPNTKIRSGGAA

HOXC9 [14] = target: HOXC9 (Homo sapiens, UniProt P31274 178-260)
Sequence of HOXC9 (Homo sapiens, UniProt P31274 178-260) (P31274 178-260): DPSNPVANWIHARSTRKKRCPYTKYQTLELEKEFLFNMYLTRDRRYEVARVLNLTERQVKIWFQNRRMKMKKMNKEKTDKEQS

HOXD13 [15] = target: HOXD13 (Homo sapiens, UniProt P35453 263-343, T313R)
Sequence of HOXD13 (Homo sapiens, UniProt P35453 263-343, T313R) (P35453 263-343 T313R): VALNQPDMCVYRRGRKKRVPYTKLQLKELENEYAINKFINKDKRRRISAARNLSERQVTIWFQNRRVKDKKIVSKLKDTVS

HOXC9 [16] = target: HOXC9 (Homo sapiens, UniProt P31274 178-260, R193K)
Sequence of HOXC9 (Homo sapiens, UniProt P31274 178-260, R193K) (P31274 178-260 R193K): as the sequence (P31274 178-260) above, with R16K counted along it

HOXA2 [17] = target: HOXA2 (Homo sapiens, UniProt O43364 129-215, R185K)
Sequence of HOXA2 (Homo sapiens, UniProt O43364 129-215, R185K) (O43364 129-215 R185K): as the sequence (O43364 129-215 R185T) above, with T57K counted along it

HOXD13 [18] = target: HOXD13 (Homo sapiens, UniProt P35453 263-343)
Sequence of HOXD13 (Homo sapiens, UniProt P35453 263-343) (P35453 263-343): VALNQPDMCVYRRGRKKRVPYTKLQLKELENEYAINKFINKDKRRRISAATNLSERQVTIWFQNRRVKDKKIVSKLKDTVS

HOXA4 [19] = target: HOXA4 (Homo sapiens, UniProt Q00056 201-287)
Sequence of HOXA4 (Homo sapiens, UniProt Q00056 201-287) (Q00056 201-287): as the sequence (Q00056 201-287 W262R) above, with R62W counted along it

HOXC10 [20] = target: HOXC10 (Homo sapiens, UniProt Q9NYD6 254-340, K271E)
Sequence of HOXC10 (Homo sapiens, UniProt Q9NYD6 254-340, K271E) (Q9NYD6 254-340 K271E): as the sequence (Q9NYD6 254-340) above, with K18E counted along it

VAX1 [21] = target: VAX1 (Homo sapiens, UniProt Q5SQQ9 86-172)
Sequence of VAX1 (Homo sapiens, UniProt Q5SQQ9 86-172) (Q5SQQ9 86-172): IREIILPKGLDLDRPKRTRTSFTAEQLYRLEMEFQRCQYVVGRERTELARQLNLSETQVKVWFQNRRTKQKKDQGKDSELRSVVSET

HOXD13 [22] = target: HOXD13 (Homo sapiens, UniProt P35453 263-343, T313A)
Sequence of HOXD13 (Homo sapiens, UniProt P35453 263-343, T313A) (P35453 263-343 T313A): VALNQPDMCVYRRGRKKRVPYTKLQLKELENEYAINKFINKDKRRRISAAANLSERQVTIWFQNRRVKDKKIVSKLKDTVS

HOXB9 [23] = target: HOXB9 (Homo sapiens, UniProt P17482 171-250, R186Q)
Sequence of HOXB9 (Homo sapiens, UniProt P17482 171-250, R186Q) (P17482 171-250 R186Q): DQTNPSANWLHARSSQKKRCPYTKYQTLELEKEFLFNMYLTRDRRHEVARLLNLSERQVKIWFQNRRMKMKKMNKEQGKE

HOXC9 [24] = target: HOXC9 (Homo sapiens, UniProt P31274 178-260, R222W)
Sequence of HOXC9 (Homo sapiens, UniProt P31274 178-260, R222W) (P31274 178-260 R222W): as the sequence (P31274 178-260) above, with R45W counted along it

VAX1 [25] = target: VAX1 (Homo sapiens, UniProt Q5SQQ9 86-172, T142I)
Sequence of VAX1 (Homo sapiens, UniProt Q5SQQ9 86-172, T142I) (Q5SQQ9 86-172 T142I): as the sequence (Q5SQQ9 86-172) above, with T57I counted along it

HOXA2 [26] = target: HOXA2 (Homo sapiens, UniProt O43364 129-215, Y150S)
Sequence of HOXA2 (Homo sapiens, UniProt O43364 129-215, Y150S) (O43364 129-215 Y150S): as the sequence (O43364 129-215 R185T) above, with Y22S, T57R counted along it

HOXA7 [27] = target: HOXA7 (Homo sapiens, UniProt P31268 116-202, W177C)
Sequence of HOXA7 (Homo sapiens, UniProt P31268 116-202, W177C) (P31268 116-202 W177C): as the sequence (P31268 116-202) above, with W62C counted along it

HOXA4 [28] = target: HOXA4 (Homo sapiens, UniProt Q00056 201-287, W262F)
Sequence of HOXA4 (Homo sapiens, UniProt Q00056 201-287, W262F) (Q00056 201-287 W262F): as the sequence (Q00056 201-287 W262R) above, with R62F counted along it

HOXA2 [29] = target: HOXA2 (Homo sapiens, UniProt O43364 129-215)
Sequence of HOXA2 (Homo sapiens, UniProt O43364 129-215) (O43364 129-215): as the sequence (O43364 129-215 R185T) above, with T57R counted along it

VAX1 [30] = target: VAX1 (Homo sapiens, UniProt Q5SQQ9 86-172, K157R)
Sequence of VAX1 (Homo sapiens, UniProt Q5SQQ9 86-172, K157R) (Q5SQQ9 86-172 K157R): as the sequence (Q5SQQ9 86-172) above, with K72R counted along it

HOXB6 [31] = target: HOXB6 (Homo sapiens, UniProt P17509 132-218)
Sequence of HOXB6 (Homo sapiens, UniProt P17509 132-218) (P17509 132-218): as the sequence (P17509 132-218 K202E) above, with E71K counted along it

ALX4 [32] = target: ALX4 (Homo sapiens, UniProt Q9H161 200-286)
Sequence of ALX4 (Homo sapiens, UniProt Q9H161 200-286) (Q9H161 200-286): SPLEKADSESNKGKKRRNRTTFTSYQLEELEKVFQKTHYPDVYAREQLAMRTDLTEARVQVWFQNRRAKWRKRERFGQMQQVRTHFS

ALX4 [33] = target: ALX4 (Homo sapiens, UniProt Q9H161 200-286, Q225E)
Sequence of ALX4 (Homo sapiens, UniProt Q9H161 200-286, Q225E) (Q9H161 200-286 Q225E): as the sequence (Q9H161 200-286) above, with Q26E counted along it

MSX2 [34] = target: MSX2 (Homo sapiens, UniProt P35548 130-214, R199I)
Sequence of MSX2 (Homo sapiens, UniProt P35548 130-214, R199I) (P35548 130-214 R199I): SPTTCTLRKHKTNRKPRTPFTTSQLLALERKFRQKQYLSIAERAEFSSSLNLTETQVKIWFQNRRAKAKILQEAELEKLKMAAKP

ALX3 [35] = target: ALX3 (Homo sapiens, UniProt O95076 139-225, N203Q)
Sequence of ALX3 (Homo sapiens, UniProt O95076 139-225, N203Q) (O95076 139-225 N203Q): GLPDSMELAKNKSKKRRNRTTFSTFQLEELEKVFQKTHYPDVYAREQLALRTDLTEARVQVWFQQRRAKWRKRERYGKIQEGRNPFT

MSX2 [36] = target: MSX2 (Homo sapiens, UniProt P35548 130-214)
Sequence of MSX2 (Homo sapiens, UniProt P35548 130-214) (P35548 130-214): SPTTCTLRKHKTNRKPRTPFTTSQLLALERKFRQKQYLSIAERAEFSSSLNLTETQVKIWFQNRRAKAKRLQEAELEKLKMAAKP

ALX3 [37] = target: ALX3 (Homo sapiens, UniProt O95076 139-225)
Sequence of ALX3 (Homo sapiens, UniProt O95076 139-225) (O95076 139-225): as the sequence (O95076 139-225 N203Q) above, with Q65N counted along it

ALX3 [38] = target: ALX3 (Homo sapiens, UniProt O95076 139-225, L168Q)
Sequence of ALX3 (Homo sapiens, UniProt O95076 139-225, L168Q) (O95076 139-225 L168Q): as the sequence (O95076 139-225 N203Q) above, with L30Q, Q65N counted along it

ALX3 [39] = target: ALX3 (Homo sapiens, UniProt O95076 139-225, L168V)
Sequence of ALX3 (Homo sapiens, UniProt O95076 139-225, L168V) (O95076 139-225 L168V): as the sequence (O95076 139-225 N203Q) above, with L30V, Q65N counted along it

MSX2 [40] = target: MSX2 (Homo sapiens, UniProt P35548 130-214, F161Y)
Sequence of MSX2 (Homo sapiens, UniProt P35548 130-214, F161Y) (P35548 130-214 F161Y): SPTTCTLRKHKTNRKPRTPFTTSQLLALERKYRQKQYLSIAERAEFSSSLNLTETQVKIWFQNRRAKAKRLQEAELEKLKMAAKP

ALX3 [41] = target: ALX3 (Homo sapiens, UniProt O95076 139-225, N203S)
Sequence of ALX3 (Homo sapiens, UniProt O95076 139-225, N203S) (O95076 139-225 N203S): as the sequence (O95076 139-225 N203Q) above, with Q65S counted along it

Sequence of HOXB9 (Homo sapiens, UniProt P17482 171-250, T197M) (P17482 171-250 T197M): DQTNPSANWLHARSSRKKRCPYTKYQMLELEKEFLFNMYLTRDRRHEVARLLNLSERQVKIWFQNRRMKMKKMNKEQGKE
Sequence of HOXB4 (Homo sapiens, UniProt P17483 148-234) (P17483 148-234): as the sequence (P17483 148-234 V174I) above, with I27V counted along it

ATCATTAA
binding signal (HOXB4 [1]): 13.5 upbm affinity estimate (log intensity, higher = more binding, comparable within an allelic series)
binding signal (VENTX [2]): 11.7 upbm affinity estimate (log intensity, higher = more binding, comparable within an allelic series)
binding signal (HOXB9 [3]): 10.3 upbm affinity estimate (log intensity, higher = more binding, comparable within an allelic series)
binding signal (HOXA4 [4]): 10.9 upbm affinity estimate (log intensity, higher = more binding, comparable within an allelic series)
binding signal (HOXC9 [5]): 12.8 upbm affinity estimate (log intensity, higher = more binding, comparable within an allelic series)
binding signal (HOXA7 [6]): 11.7 upbm affinity estimate (log intensity, higher = more binding, comparable within an allelic series)
binding signal (HOXC10 [7]): 12.4 upbm affinity estimate (log intensity, higher = more binding, comparable within an allelic series)
binding signal (VENTX [8]): 11.7 upbm affinity estimate (log intensity, higher = more binding, comparable within an allelic series)
binding signal (HOXB6 [9]): 10.2 upbm affinity estimate (log intensity, higher = more binding, comparable within an allelic series)
binding signal (HOXA2 [10]): 13 upbm affinity estimate (log intensity, higher = more binding, comparable within an allelic series)
binding signal (HOXA4 [11]): 12.9 upbm affinity estimate (log intensity, higher = more binding, comparable within an allelic series)
binding signal (HOXB9 [12]): 12.1 upbm affinity estimate (log intensity, higher = more binding, comparable within an allelic series)
binding signal (HOXB4 [13]): 14.2 upbm affinity estimate (log intensity, higher = more binding, comparable within an allelic series)
binding signal (HOXC9 [14]): 12.8 upbm affinity estimate (log intensity, higher = more binding, comparable within an allelic series)
binding signal (HOXD13 [15]): 10.7 upbm affinity estimate (log intensity, higher = more binding, comparable within an allelic series)
binding signal (HOXC9 [16]): 12.8 upbm affinity estimate (log intensity, higher = more binding, comparable within an allelic series)
binding signal (HOXA2 [17]): 13.5 upbm affinity estimate (log intensity, higher = more binding, comparable within an allelic series)
binding signal (HOXD13 [18]): 11.8 upbm affinity estimate (log intensity, higher = more binding, comparable within an allelic series)
binding signal (HOXA4 [19]): 14.2 upbm affinity estimate (log intensity, higher = more binding, comparable within an allelic series)
binding signal (HOXC10 [20]): 12.3 upbm affinity estimate (log intensity, higher = more binding, comparable within an allelic series)
binding signal (VAX1 [21]): 13.2 upbm affinity estimate (log intensity, higher = more binding, comparable within an allelic series)
binding signal (HOXD13 [22]): 11.7 upbm affinity estimate (log intensity, higher = more binding, comparable within an allelic series)
binding signal (HOXB9 [23]): 11.8 upbm affinity estimate (log intensity, higher = more binding, comparable within an allelic series)
binding signal (HOXC9 [24]): 11.1 upbm affinity estimate (log intensity, higher = more binding, comparable within an allelic series)
binding signal (VAX1 [25]): 13.2 upbm affinity estimate (log intensity, higher = more binding, comparable within an allelic series)
binding signal (HOXA2 [26]): 10.9 upbm affinity estimate (log intensity, higher = more binding, comparable within an allelic series)
binding signal (HOXA7 [27]): 8.9 upbm affinity estimate (log intensity, higher = more binding, comparable within an allelic series)
binding signal (HOXA4 [28]): 12.5 upbm affinity estimate (log intensity, higher = more binding, comparable within an allelic series)
binding signal (HOXA2 [29]): 12.7 upbm affinity estimate (log intensity, higher = more binding, comparable within an allelic series)
binding signal (VAX1 [30]): 13 upbm affinity estimate (log intensity, higher = more binding, comparable within an allelic series)
binding signal (HOXB6 [31]): 12 upbm affinity estimate (log intensity, higher = more binding, comparable within an allelic series)

GGAGCTCC
binding signal (HOXB4 [1]): 7.69 upbm affinity estimate (log intensity, higher = more binding, comparable within an allelic series)
binding signal (HOXB9 [3]): 8.62 upbm affinity estimate (log intensity, higher = more binding, comparable within an allelic series)
binding signal (ALX4 [32]): 7.72 upbm affinity estimate (log intensity, higher = more binding, comparable within an allelic series)
binding signal (ALX4 [33]): 7.79 upbm affinity estimate (log intensity, higher = more binding, comparable within an allelic series)
binding signal (HOXB9 [12]): 8.6 upbm affinity estimate (log intensity, higher = more binding, comparable within an allelic series)
binding signal (HOXB4 [13]): 7.37 upbm affinity estimate (log intensity, higher = more binding, comparable within an allelic series)
binding signal (MSX2 [34]): 9.52 upbm affinity estimate (log intensity, higher = more binding, comparable within an allelic series)
binding signal (ALX3 [35]): 7.68 upbm affinity estimate (log intensity, higher = more binding, comparable within an allelic series)
binding signal (MSX2 [36]): 9.28 upbm affinity estimate (log intensity, higher = more binding, comparable within an allelic series)
binding signal (ALX3 [37]): 7.41 upbm affinity estimate (log intensity, higher = more binding, comparable within an allelic series)
binding signal (VAX1 [21]): 7.36 upbm affinity estimate (log intensity, higher = more binding, comparable within an allelic series)
binding signal (ALX3 [38]): 7.7 upbm affinity estimate (log intensity, higher = more binding, comparable within an allelic series)
binding signal (HOXB9 [23]): 8.62 upbm affinity estimate (log intensity, higher = more binding, comparable within an allelic series)
binding signal (ALX3 [39]): 7.63 upbm affinity estimate (log intensity, higher = more binding, comparable within an allelic series)
binding signal (MSX2 [40]): 9.3 upbm affinity estimate (log intensity, higher = more binding, comparable within an allelic series)
binding signal (VAX1 [25]): 7.59 upbm affinity estimate (log intensity, higher = more binding, comparable within an allelic series)
binding signal (ALX3 [41]): 7.63 upbm affinity estimate (log intensity, higher = more binding, comparable within an allelic series)
binding signal (VAX1 [30]): 7.58 upbm affinity estimate (log intensity, higher = more binding, comparable within an allelic series)
